According to the supplement of paper PMC6853941:

What follows are compounds tested on MCF10A (assay: perturbation Mahalanobis distance of morphological profile vs DMSO controls (Mahalanobis distance (SD units)); higher = stronger morphological change, active = 7 or more). Details: screen batch: Batch1_Mahalanobis_Distance; 72 h.
Protocol: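 MCF10A cells were seeded onto drugs dispensed acoustically into 384-well plates, using one dose per drug chosen from its human peak plasma concentration, and incubated for 72 h at 37 °C. Cells were stained for DNA, tubulin and mitochondria and imaged; 78 CellProfiler features were extracted, plate-normalised and compared with DMSO wells.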

Row | Compound | perturbation Mahalanobis distance
1 | COc1ccc(C[C@@H]2c3cc(OC)c(OC)cc3CC[N@+]2(C)CCC(=O)OCCCCCOC(=O)CC[N@@+]2(C)CCc3cc(OC)c(OC)cc3[C@H]2Cc2ccc(OC)c(OC)c2)cc1OC [Cisatracurium Besylate] (18.1 µM) | 5.34 (inactive)
2 | O=C1Nc2ccc(Cl)cc2[C@@](C#CC2CC2)(C(F)(F)F)O1 [Efavirenz] (28.8 µM) | 3.91 (inactive)
3 | Nc1ncn([C@@H]2O[C@H](CO)[C@@H](O)[C@H]2O)c(=O)n1 [Azacitidine] (15.4 µM) | 14.8 (active)
4 | COc1cc(C(=O)NS(=O)(=O)c2ccccc2C)ccc1Cc1cn(C)c2ccc(NC(=O)OC3CCCC3)cc12 [Zafirlukast] (0.26 µM) | 2.19 (inactive)
5 | CCc1c2c(nc3ccc(O)cc13)-c1cc3c(c(=O)n1C2)COC(=O)[C@]3(O)CC [7-Ethyl-10-Hydroxy-Camptothecin] (16.78 µM) | 2.85 (inactive)
6 | O=C1C(=O)c2ccccc2C(O)=C1C1CCC(c2ccc(Cl)cc2)CC1 (stereo not drawn) [Atovaquone] (37.9 µM) | 3.34 (inactive)
7 | NC12CC3CC(CC(C3)C1)C2 [Amantadine] (19.85 µM) | 2.66 (inactive)
8 | C=CC[C@@H]1/C=C(\C)C[C@H](C)C[C@H](OC)[C@H]2O[C@@](O)(C(=O)C(=O)N3CCCC[C@H]3C(=O)O[C@H](/C(C)=C/[C@@H]3CC[C@@H](O)[C@H](OC)C3)[C@H](C)[C@@H](O)CC1=O)[C@H](C)C[C@@H]2OC [Tacrolimus] (0.09 µM) | 2.64 (inactive)
